Experimental data: the supplement of paper PMC6089552
The whole screen tested about 3,200 compounds, of which about 300 (9.4%) showed activity. What follows is part of a selection rich in actives, with near analogues and random picks from the rest. Unmarked numbers belong to inactive results.

Test system: A673/TR/shEF
Experiment: cell viability (LOESS-normalised, relative to median of negative controls) (log2 ratio); higher = more viable cells (less compound effect), active = hit call of the paper (over 3 MAD below the median)
Conditions: treatment time: 72 h
How it was run: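 A673/TR/shEF Ewing sarcoma cells were plated at 1,500 per well in 384-well plates and cultured with or without doxycycline, added 24 h before compounds, to induce EWS-FLI1 shRNA knockdown. Library compounds at two or more concentrations, alongside DMSO controls, were applied for three days. Cell viability was measured by CellTiter-Glo luminescence on an Envision reader. Readings were LOESS-corrected per plate, divided by the median of negative controls and log2-transformed, and hits were wells lying at least three median absolute deviations from the median of all screened wells.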

[1] = 0.25 µM, library screen: screen1, EWS-FLI1 expression: high (no doxycycline)
[2] = 0.25 µM, library screen: screen1, EWS-FLI1 expression: low (doxycycline-induced shRNA knockdown)
[3] = 2.5 µM, library screen: screen1, EWS-FLI1 expression: high (no doxycycline)
[4] = 2.5 µM, library screen: screen1, EWS-FLI1 expression: low (doxycycline-induced shRNA knockdown)
[5] = 0.025 µM, library screen: screen1, EWS-FLI1 expression: high (no doxycycline)
[6] = 0.025 µM, library screen: screen1, EWS-FLI1 expression: low (doxycycline-induced shRNA knockdown)
[7] = 25 µM, library screen: screen1, EWS-FLI1 expression: high (no doxycycline)
[8] = 25 µM, library screen: screen1, EWS-FLI1 expression: low (doxycycline-induced shRNA knockdown)
[9] = 0.103 µM, library screen: screen3, EWS-FLI1 expression: high (no doxycycline)
[10] = 0.103 µM, library screen: screen3, EWS-FLI1 expression: low (doxycycline-induced shRNA knockdown)
[11] = 0.308 µM, library screen: screen3, EWS-FLI1 expression: high (no doxycycline)
[12] = 0.308 µM, library screen: screen3, EWS-FLI1 expression: low (doxycycline-induced shRNA knockdown)
[13] = 0.926 µM, library screen: screen3, EWS-FLI1 expression: high (no doxycycline)
[14] = 0.926 µM, library screen: screen3, EWS-FLI1 expression: low (doxycycline-induced shRNA knockdown)
[15] = 2.8 µM, library screen: screen3, EWS-FLI1 expression: high (no doxycycline)
[16] = 2.8 µM, library screen: screen3, EWS-FLI1 expression: low (doxycycline-induced shRNA knockdown)
[17] = 8.3 µM, library screen: screen3, EWS-FLI1 expression: high (no doxycycline)
[18] = 8.3 µM, library screen: screen3, EWS-FLI1 expression: low (doxycycline-induced shRNA knockdown)
[19] = 25 µM, library screen: screen3, EWS-FLI1 expression: high (no doxycycline)
[20] = 25 µM, library screen: screen3, EWS-FLI1 expression: low (doxycycline-induced shRNA knockdown)
[21] = 0.25 µM, library screen: screen2, EWS-FLI1 expression: high (no doxycycline)
[22] = 0.25 µM, library screen: screen2, EWS-FLI1 expression: low (doxycycline-induced shRNA knockdown)
[23] = 2.5 µM, library screen: screen2, EWS-FLI1 expression: high (no doxycycline)
[24] = 2.5 µM, library screen: screen2, EWS-FLI1 expression: low (doxycycline-induced shRNA knockdown)

`COc1ccc(-c2coc3c(OC)c(OC)cc(OC)c3c2=O)cc1` was tested, and the “cell viability (log2)” value [1] was 0.0837, the “cell viability (log2)” value [2] was 0.0693 and the “cell viability (log2)” value [3] was 0.102. For the same compound, the “cell viability (log2)” value [4] was 0.078.
For `CCOc1ccccc1N1C(=O)c2cccc3cccc(c23)C1=O`, the “cell viability (log2)” value [1] was 0.0619, the “cell viability (log2)” value [2] was 0.0408 and the “cell viability (log2)” value [3] was 0.058. For the same compound, the “cell viability (log2)” value [4] was 0.0712.
In the case of `Cc1ccc(-c2nn(C(C)(C)C)c3ncnc(N)c23)cc1`, the “cell viability (log2)” value [5] is reported as 0.00835, the “cell viability (log2)” value [6] is reported as -0.00557 and the “cell viability (log2)” value [1] is reported as 0.0184. The “cell viability (log2)” value [2] was 0.0452, the “cell viability (log2)” value [3] was -0.0765 and the “cell viability (log2)” value [4] was 0.104. The “cell viability (log2)” value [7] was -0.108 (active) and the “cell viability (log2)” value [8] was -0.07.
For `C=CC(=O)N1CCC[C@@H](n2nc(-c3ccc(Oc4ccccc4)cc3)c3c(N)ncnc32)C1`, the “cell viability (log2)” value [9] was -0.0901, the “cell viability (log2)” value [10] was 0.0229 and the “cell viability (log2)” value [11] was -0.0466. The “cell viability (log2)” value [12] was 0.0297, the “cell viability (log2)” value [13] was 0.021 and the “cell viability (log2)” value [14] was 0.0235. The “cell viability (log2)” value [15] was -0.0315, the “cell viability (log2)” value [16] was 0.0823 and the “cell viability (log2)” value [17] was -0.0558. The “cell viability (log2)” value [18] was 0.16, the “cell viability (log2)” value [19] was -0.158 and the “cell viability (log2)” value [20] was 0.0664.
`CC(C)(C)n1nc(-c2ccc(Cl)cc2)c2c(N)ncnc21` was tested, and the “cell viability (log2)” value [5] was 0.227, the “cell viability (log2)” value [6] was -0.0277 and the “cell viability (log2)” value [1] was 0.174. For the same compound, the “cell viability (log2)” value [2] was 0.0475, the “cell viability (log2)” value [3] was -0.388 (active) and the “cell viability (log2)” value [4] was 0.0249. The “cell viability (log2)” value [7] was -0.453 (active) and the “cell viability (log2)” value [8] was -0.00123.
In the case of `CCc1nc(N)nc(N)c1-c1ccc(Cl)cc1`, the “cell viability (log2)” value (0.025 µM, library screen: screen2, EWS-FLI1 expression: high (no doxycycline)) is reported as 0.129, the “cell viability (log2)” value (0.025 µM, library screen: screen2, EWS-FLI1 expression: low (doxycycline-induced shRNA knockdown)) is reported as 0.0541 and the “cell viability (log2)” value [9] is reported as 0.0417. For the same compound, the “cell viability (log2)” value [10] was 0.0477, the “cell viability (log2)” value [1] was 0.0408 and the “cell viability (log2)” value [2] was 0.123. For the same compound, the “cell viability (log2)” value [21] was 0.112, the “cell viability (log2)” value [22] was 0.0163 and the “cell viability (log2)” value [11] was 0.0837. The “cell viability (log2)” value [12] was 0.135, the “cell viability (log2)” value [13] was 0.0823 and the “cell viability (log2)” value [14] was 0.107. For the same compound, the “cell viability (log2)” value [3] was 0.0817, the “cell viability (log2)” value [4] was 0.0354 and the “cell viability (log2)” value [23] was 0.122. The “cell viability (log2)” value [24] was 0.129, the “cell viability (log2)” value [15] was 0.0808 and the “cell viability (log2)” value [16] was 0.046. For the same compound, the “cell viability (log2)” value [17] was 0.0995, the “cell viability (log2)” value [18] was 0.0615 and the “cell viability (log2)” value (25 µM, library screen: screen2, EWS-FLI1 expression: high (no doxycycline)) was 0.0523. The “cell viability (log2)” value (25 µM, library screen: screen2, EWS-FLI1 expression: low (doxycycline-induced shRNA knockdown)) was -0.0463, the “cell viability (log2)” value [19] was 0.153 and the “cell viability (log2)” value [20] was 0.146.
With `CC(=O)Oc1cc2c(c(C)c1OC(C)=O)CC=C1[C@@]2(C)CC[C@@]2(C)[C@@H]3C[C@](C)(C(=O)O)CC[C@]3(C)CC[C@]12C` the “cell viability (log2)” value [1] was 0.0258, the “cell viability (log2)” value [2] was 0.000386 and the “cell viability (log2)” value [3] was 0.0381. The “cell viability (log2)” value [4] was 0.209.
With `CCN1CCN(CC(O)COc2cc(C)c(Cl)c(C)c2)CC1` (stereo not drawn) the “cell viability (log2)” value [1] was 0.082, the “cell viability (log2)” value [2] was 0.0372 and the “cell viability (log2)” value [3] was 0.096. The “cell viability (log2)” value [4] was 0.29.
For `CCCCCCCCCC(=O)N[C@@H](Cc1c[nH]c2ccccc12)C(=O)N[C@@H](CC(N)=O)C(=O)N[C@@H](CC(=O)O)C(=O)NC1C(=O)NCC(=O)N[C@@H](CCCN)C(=O)N[C@@H](CC(=O)O)C(=O)N[C@H](C)C(=O)N[C@@H](CC(=O)O)C(=O)NCC(=O)N[C@H](CO)C(=O)N[C@@H](C(C)CC(=O)O)C(=O)N[C@@H](CC(=O)c2ccccc2N)C(=O)OC1C` (stereo partly drawn), the “cell viability (log2)” value [9] was -0.000338, the “cell viability (log2)” value [10] was -0.000608 and the “cell viability (log2)” value [11] was 0.0186. For the same compound, the “cell viability (log2)” value [12] was 0.0343, the “cell viability (log2)” value [13] was 0.103 and the “cell viability (log2)” value [14] was 0.0444. The “cell viability (log2)” value [15] was 0.0611, the “cell viability (log2)” value [16] was 0.0124 and the “cell viability (log2)” value [17] was 0.0568. For the same compound, the “cell viability (log2)” value [18] was 0.116, the “cell viability (log2)” value [19] was -0.0118 and the “cell viability (log2)” value [20] was -0.0633.
In the case of `COc1cc(OC)cc(C(CNc2ncnc3c2ncn3C2O[C@H](CO)[C@@H](O)[C@H]2O)c2ccccc2C)c1` (stereo partly drawn), the “cell viability (log2)” value [21] is reported as 0.151, the “cell viability (log2)” value [22] is reported as 0.0311 and the “cell viability (log2)” value [23] is reported as 0.147. The “cell viability (log2)” value [24] was 0.121.
In the case of `C#CCCCCCCCCCCC[C@@H](O)C[C@@H](O)COC(C)=O`, the “cell viability (log2)” value [1] is reported as 0.145, the “cell viability (log2)” value [2] is reported as 0.0417 and the “cell viability (log2)” value [3] is reported as 0.08. For the same compound, the “cell viability (log2)” value [4] was 0.0325.
For `COc1ccc(CN2CCN(Cc3ccccc3C(F)(F)F)CC2)c(OC)c1OC`, the “cell viability (log2)” value [1] was -0.00682, the “cell viability (log2)” value [2] was 0.0327 and the “cell viability (log2)” value [3] was 0.087. The “cell viability (log2)” value [4] was 0.144.
With `CC=C(C)C(=O)OC1Cc2c(ccc3ccc(=O)oc23)OC1(C)C` (stereo not drawn) the “cell viability (log2)” value [1] was 0.052, the “cell viability (log2)” value [2] was 0.0529 and the “cell viability (log2)” value [3] was 0.186. For the same compound, the “cell viability (log2)” value [4] was 0.0456.
In the case of `CCCCCCCCCCCCCCCCCCOCC(O)CO` (stereo not drawn), the “cell viability (log2)” value [1] is reported as 0.0496, the “cell viability (log2)” value [2] is reported as 0.117 and the “cell viability (log2)” value [3] is reported as 0.142. For the same compound, the “cell viability (log2)” value [4] was 0.0249.
With `COc1ccc2c(c1)OC[C@@H](Cc1ccc(OC)c(OC)c1)C2=O` the “cell viability (log2)” value [1] was -0.018, the “cell viability (log2)” value [2] was 0.0264 and the “cell viability (log2)” value [3] was 0.11. The “cell viability (log2)” value [4] was 0.0741.
In the case of `COc1ccc2c(c1)OCC(Cc1ccc(OC)c(OC(C)=O)c1)C2=O` (stereo not drawn), the “cell viability (log2)” value [1] is reported as 0.0793, the “cell viability (log2)” value [2] is reported as -0.0163 and the “cell viability (log2)” value [3] is reported as -0.246 (active). For the same compound, the “cell viability (log2)” value [4] was -0.0188.
